PubChem BioAssay AID1159580 (chemical genetic matrix, 2015)
Among all 5,500 compounds or so, about 2,000 (36%) were called active. Roughly 18% stayed inconclusive and do not appear here. No stated cut-off is given here; in the data, active means normalized growth mostly below about 0.91 (no sharp cut-off); inconclusive means no clear call, values can overlap the other calls; inactive means mostly above about 0.92. The list shows a part of the results.

Test: chemical genetic growth profiling, strain panel (AID 1159580);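 further: tested at 20 µM; growth read once vehicle control cultures reached saturation at 30 °C; 1 = growth at the plate median or of vehicle wells; lower values mean less growth of the strain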
Details: S. cerevisiae deletion strains, growth OD

Measured: normalized growth

CN1CCC(=C2c3ccccc3CCc3sccc32)CC1
inactive: locus YAL021C, strain ccr4, hits give low values 0.91 | locus YAL026C, strain drs2, hits give low values 0.956 | locus YAL030W, strain snc1, hits give low values 0.987 | locus YBL061C, strain skt5, hits give low values 0.967 | locus YBR009C, strain hhf1, hits give low values 0.986 | locus YBR023C, strain chs3, hits give low values 0.969 | locus YBR171W, strain sec66, hits give low values 0.961 | locus YBR231C, strain swc5, hits give low values 0.965 | locus YBR279W, strain paf1, hits give low values 0.959 | locus YCL011C, strain gbp2, hits give low values 0.958 | locus YCL016C, strain dcc1, hits give low values 0.948 | locus YCL069W, strain vba3, hits give low values 0.977 | locus YCR088W, strain abp1, hits give low values 0.979 | locus YDL005C, strain med2, hits give low values 0.968 | locus YDL040C, strain nat1, hits give low values 0.98 | locus YDR001C, strain nth1, hits give low values 0.96 | locus YDR069C, strain doa4, hits give low values 0.905 | locus YDR137W, strain rgp1, hits give low values 1.08 | locus YDR159W, strain sac3, hits give low values 0.952 | locus YDR195W, strain ref2 0.954 | locus YDR297W, strain sur2, hits give low values 0.976 | locus YDR334W, strain swr1, hits give low values 0.972 | locus YDR335W, strain msn5, hits give low values 0.949 | locus YDR392W, strain spt3, hits give low values 0.93 | locus YEL003W, strain gim4, hits give low values 0.982 | locus YEL037C, strain rad23, hits give low values 0.975 | locus YEL061C, strain CIN8 (second series), hits give low values 0.967 | locus YER015W, strain faa2, hits give low values 0.967 | locus YER016W, strain bim1, hits give low values 0.995 | locus YER111C, strain swi4, hits give low values 0.954 | locus YER155C, strain BEM2 (second series), hits give low values 0.933 | locus YFR010W, strain ubp6, hits give low values 0.961 | locus YGL167C, strain pmr1, hits give low values 0.969 | locus YGL173C, strain kem1, hits give low values 0.972 | locus YGL227W, strain vid30, hits give low values 0.941 | locus YGL240W, strain doc1, hits give low values 0.998 | locus YGL253W, strain hxk2, hits give low values 0.977 | locus YHR027C, strain rpn1, hits give low values 0.954 | locus YHR030C, strain SLT2, hits give low values 0.943 | locus YHR079C, strain IRE1, hits give low values 0.97 | locus YHR142W, strain chs7, hits give low values 0.951 | locus YJL092W, strain hpr5, hits give low values 0.975 | locus YJL095W, strain BCK1 (second series), hits give low values 0.973 | locus YJL095W, strain BCK1, hits give low values 1.02 | locus YJL115W, strain asf1, hits give low values 0.922 | locus YJL129C, strain trk1, hits give low values 0.967 | locus YJL154C, strain vps35, hits give low values 0.968 | locus YJL164C, strain tpk1, hits give low values 0.968 | locus YJL166W, strain qcr8, hits give low values 0.98 | locus YJR066W, strain TOR1, hits give low values 0.941 | locus YKL160W, strain elf1, hits give low values 0.935 | locus YKR026C, strain gcn3, hits give low values 0.966 | locus YKR091W, strain srl3, hits give low values 0.964 | locus YLL001W, strain dnm1, hits give low values 0.987 | locus YLL026W, hits give low values 0.982 | locus YLL041C, strain sdh2, hits give low values 0.961 | locus YLR027C, strain aat2, hits give low values 0.95 | locus YLR113W, strain HOG1, hits give low values 1.01 | locus YLR221C, strain rsa3, hits give low values 0.997 | locus YLR258W, strain gsy2, hits give low values 0.966 | locus YLR262C, strain YPT6 (second series), hits give low values 1.01 | locus YLR320W, strain mms22, hits give low values 0.98 | locus YLR342W, strain FKS1, hits give low values 0.973 | locus YLR357W, strain rsc2, hits give low values 0.946 | locus YLR370C, strain arc18, hits give low values 0.96 | locus YLR384C, strain iki3, hits give low values 0.967 | locus YML120C, strain ndi1, hits give low values 0.97 | locus YMR058W, strain fet3, hits give low values 0.955 | locus YMR125W, strain sto1, hits give low values 0.933 | locus YMR129W, hits give low values 0.979 | locus YMR205C, strain PFK2, hits give low values 0.958 | locus YMR231W, strain pep5, hits give low values 0.979 | locus YNL071W, strain lat1, hits give low values 0.958 | locus YNL183C, strain NPR1, hits give low values 0.97 | locus YNL209W, strain ssb2, hits give low values 0.962 | locus YNL248C, strain rpa49, hits give low values 0.955 | locus YNL322C, strain KRE1 (second series), hits give low values 0.936 | locus YNR049C, strain mso1, hits give low values 0.97 | locus YOR001W, strain rrp6, hits give low values 0.948 | locus YOR070C, strain gyp1, hits give low values 0.98 | locus YOR080W, strain dia2, hits give low values 0.975 | locus YOR083W, strain WHI5, hits give low values 0.913 | locus YOR106W, strain vam3, hits give low values 0.889 | locus YOR231W, strain MKK1, hits give low values 0.969 | locus YOR265W, strain rbl2, hits give low values 0.969 | locus YOR270C, strain vph1, hits give low values 0.872 | locus YOR290C, strain snf2, hits give low values 0.916 | locus YPL051W, strain arl3, hits give low values 0.956 | locus YPL078C, strain atp4, hits give low values 0.957 | locus YPL106C, strain sse1, hits give low values 0.942 | locus YPL240C, strain hsp82, hits give low values 0.967 | locus YPL256C, strain CLN2, hits give low values 0.963
active: locus YHR013C, strain ard1, hits give low values 0.842
